This is an account of results in PubChem BioAssay AID651871 (Sanford-Burnham Center for Chemical Genomics, 2012).

Where “and” joins values, the source holds several entries; their conditions need not be identical. Equal entries are not always repeated.

This assay concerns H9c2. In words: cardiomyocyte survival under oxidative or metabolic stress – cell-based, panel, H9c2 and HL-1, ATP luminescence, set 2, SAR follow-up (AID 651871).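 Note: cells exposed to stressor for 2 h before ATP readout; reference of the scale not given here.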 Conditions: H9c2/HL-1 cardiomyocytes, 2-deoxyglucose stress, with 2-deoxyglucose; run 5, at 79 µM (top of the series).
On to `CCOC(=O)c1cccc(NC(=O)CNC(=O)c2cc(-c3cc(OC)c(OC)c(OC)c3)nc3ccccc23)c1`, for which the activity (protection/inhibition) was 97.3%.
Then `COc1ccc2c(c1OC)C(=O)N1c3ccccc3C(=O)N(Cc3cccc(Cl)c3Cl)C21` (stereo not drawn), with 88% and 69.1% and -5.13%; and `COc1ccc2nc(-c3cc(OC)c(OC)c(OC)c3)cc(C(=O)NCC(=O)Nc3ccc(C(C)=O)cc3)c2c1`, with 70.9%.
